Data from the antibiotic and cytotoxicity screens of Wong et al. (2023).
Out of some 39,000 compounds screened, about 3,300 (8.5%) were called active. The full list was thinned out, with actives kept by preference.

These compounds were tested on HepG2 (assay: cytotoxicity call (relative viability < 0.9)). Details: 10 µM.

Question: How did the cytotoxicity call turn out when `C[C@@H]1CN([C@H](C)CO)C(=O)Cc2cc(NC(=O)Cc3cn(C)c4ccccc34)ccc2O[C@@H]1CN(C)C(=O)Nc1cccc2ccccc12` was run?
Answer: inactive

Question: For `Cc1ccc(S(=O)(=O)N(C)C[C@@H]2OCCCC[C@H](C)Oc3ccc(NC(=O)Nc4ccc(F)cc4)cc3C(=O)N([C@@H](C)CO)C[C@H]2C)cc1`, which cytotoxicity call is on record?
Answer: inactive

Question: For `OC1(c2ccc(Cl)c(C(F)(F)F)c2)CCN(CCCC(c2ccc(F)cc2)c2ccc(F)cc2)CC1` [listing 1 of 2 here], which cytotoxicity call is on record?
Answer: active

Question: `C[C@@H]1CN([C@@H](C)CO)C(=O)c2cc(NC(=O)Nc3ccc(F)cc3)ccc2O[C@@H](C)CCCCO[C@@H]1CN(C)Cc1ccccc1` was tested. Which cytotoxicity call did it give?
Answer: active

Question: `C[C@@H]1CCCCO[C@@H](CN(C)CC2CCCCC2)[C@H](C)CN([C@H](C)CO)C(=O)c2cc(NC(=O)Nc3ccccc3)ccc2O1` was tested. Which cytotoxicity call did it give?
Answer: active

Question: For `C[C@H](CO)N1C[C@H](C)[C@@H](CN(C)S(=O)(=O)c2ccc(Cl)cc2)Oc2ccc(NC(=O)Nc3cccc4ccccc34)cc2CC1=O`, which cytotoxicity call is on record?
Answer: inactive

Question: For `C[C@@H]1CN([C@H](C)CO)C(=O)c2c(c3ccccc3n2C)-c2ccccc2CO[C@H]1CN(C)C(=O)CCC(F)(F)F`, which cytotoxicity call is on record?
Answer: inactive

Question: For `C[C@@H]1CCCCO[C@@H](CN(C)Cc2ccccc2)[C@H](C)CN([C@@H](C)CO)C(=O)c2cc(NC(=O)CCC(F)(F)F)ccc2O1`, which cytotoxicity call is on record?
Answer: inactive

Question: Which cytotoxicity call does the source give for `Cc1ccc(S(=O)(=O)Nc2ccc3c(c2)CC(=O)N([C@@H](C)CO)C[C@H](C)[C@@H](CN(C)S(=O)(=O)c2ccccc2)O3)cc1` here?
Answer: inactive

Question: With `COc1ccc(S(=O)(=O)N(C)C[C@@H]2Oc3ccc(NS(=O)(=O)c4c(C)noc4C)cc3C(=O)N([C@H](C)CO)C[C@@H]2C)cc1` as the compound, how does the cytotoxicity call read?
Answer: active

Question: Which cytotoxicity call does the source give for `COCC#Cc1ccc2c(c1)O[C@H](CN(C)S(=O)(=O)c1ccc(C)cc1)[C@@H](C)CN([C@H](C)CO)S2(=O)=O` here?
Answer: inactive

Question: `C[C@H]1Cc2cc(S(=O)(=O)N(C)CC(=O)N3CCOCC3)ccc2N1C(=O)C1CC1` was tested. Which cytotoxicity call did it give?
Answer: inactive

Question: With `C[C@H]1CN([C@@H](C)CO)C(=O)c2cc(NC(=O)Nc3ccc4c(c3)OCO4)ccc2O[C@@H]1CN(C)C(=O)Nc1cccc2ccccc12` as the compound, how does the cytotoxicity call read?
Answer: inactive

Question: For `CC(C)C[C@@](O)(CC(=O)O)C(=O)O`, which cytotoxicity call is on record?
Answer: inactive

Question: For `CC(C)[C@H]1C(=O)N[C@@H](CCCNC(=N)N)C(=O)NCC(=O)N[C@@H](CC(=O)O)C(=O)N[C@H](Cc2ccccc2)C(=O)N1C`, which cytotoxicity call is on record?
Answer: active

Question: How did the cytotoxicity call turn out when `C[C@H](CO)N1C[C@H](C)[C@H](CN(C)Cc2ccc3c(c2)OCO3)OCCCC[C@H](C)Oc2ccc(NC(=O)Nc3ccc(C(F)(F)F)cc3)cc2C1=O` was run?
Answer: active

Question: `C[C@H](CO)N1C[C@H](C)[C@H](CN(C)S(C)(=O)=O)Oc2c(cccc2N(C)C)C1=O` was tested. Which cytotoxicity call did it give?
Answer: inactive

Question: `C[C@@H]1CN([C@H](C)CO)C(=O)c2cc(NC(=O)Nc3cccc4ccccc34)ccc2O[C@@H](C)CCCCO[C@H]1CN(C)Cc1ccc2c(c1)OCO2` was tested. Which cytotoxicity call did it give?
Answer: active

Question: With `COc1cc(OC)nc(N=CNO)n1` as the compound, how does the cytotoxicity call read?
Answer: inactive

Question: `O=C(CCCCCCC(=O)Nc1ccc([C@H]2O[C@@H](CSc3ccccc3)C[C@H](c3ccccc3)O2)cc1)NO` was tested. Which cytotoxicity call did it give?
Answer: inactive

Question: For `C[C@H]1CCCCO[C@H](CN(C)Cc2ccc3c(c2)OCO3)[C@@H](C)CN([C@@H](C)CO)C(=O)c2cc(NS(=O)(=O)c3ccccc3)ccc2O1`, which cytotoxicity call is on record?
Answer: inactive

Question: Which cytotoxicity call does the source give for `COc1ccc(S(=O)(=O)N(C)C[C@@H]2OCCCC[C@@H](C)Oc3ccc(NS(C)(=O)=O)cc3C(=O)N([C@@H](C)CO)C[C@H]2C)cc1` here?
Answer: inactive

Question: How did the cytotoxicity call turn out when `C[C@@H]1CN([C@H](C)CO)C(=O)c2cc(-c3cncnc3)cnc2O[C@@H]1CN(C)C(=O)Nc1ccc2c(c1)OCO2` was run?
Answer: inactive

Question: Which cytotoxicity call does the source give for `CC[C@@H]1OC(=O)C[C@@H](O)[C@H](C)[C@@H](O[C@@H]2O[C@H](C)[C@@H](O)[C@H](N(C)C)[C@H]2O)[C@@H](CCN2C[C@H](C)C[C@H](C)C2)C[C@@H](C)C(=O)/C=C/C(C)=C\[C@@H]1CO[C@@H]1O[C@H](C)[C@@H](O)[C@@H](OC)[C@H]1OC` here?
Answer: inactive

Question: With `Cn1cnc(S(=O)(=O)N[C@@H]2C=C[C@H](CC(=O)NCC3CC3)O[C@H]2CO)c1` as the compound, how does the cytotoxicity call read?
Answer: inactive

Question: How did the cytotoxicity call turn out when `C[C@@H]1CN([C@@H](C)CO)C(=O)c2cc(NC(=O)NC3CCCCC3)ccc2O[C@@H](C)CCCCO[C@H]1CN(C)Cc1ccccc1` was run?
Answer: inactive

Question: With `Cc1cccc(C)c1OC[C@@H](C)N` as the compound, how does the cytotoxicity call read?
Answer: inactive

Question: With `Cc1noc(C)c1NC(=O)Nc1ccc2c(c1)C(=O)N([C@H](C)CO)C[C@@H](C)[C@@H](CN(C)C(=O)C1CCCCC1)OCCCC[C@H](C)O2` as the compound, how does the cytotoxicity call read?
Answer: inactive

Question: `COc1cc2nc(N3CCN(C(=O)c4ccco4)CC3)nc(N)c2cc1OC.Cl` was tested. Which cytotoxicity call did it give?
Answer: active

Question: For `NC(=O)NN=Cc1ccc([N+](=O)[O-])o1`, which cytotoxicity call is on record?
Answer: active

Question: For `CC(C)NC(=O)Nc1ccc2c(c1)C(=O)N([C@H](C)CO)C[C@@H](C)[C@H](CN(C)Cc1ccc(Cl)c(Cl)c1)OCCCC[C@@H](C)O2`, which cytotoxicity call is on record?
Answer: active

Question: Which cytotoxicity call does the source give for `COc1ccc(S(=O)(=O)N2C[C@@H](O)COC[C@H]3O[C@@H](CC(=O)N[C@@H]4CCN(Cc5ccccc5)C4)CC[C@@H]32)cc1` here?
Answer: inactive

Question: How did the cytotoxicity call turn out when `CCCN(C)C[C@H]1OCCCC[C@H](C)Oc2ccc(NC(=O)c3ccccc3)cc2C(=O)N([C@@H](C)CO)C[C@H]1C` was run?
Answer: inactive

Question: How did the cytotoxicity call turn out when `NNC(=S)NCc1cccs1` was run?
Answer: inactive

Question: Which cytotoxicity call does the source give for `CN1CCCN=C1C=Cc1cccs1.O=C(O)c1cc2ccccc2c(Cc2c(O)c(C(=O)O)cc3ccccc23)c1O` here?
Answer: inactive

Question: How did the cytotoxicity call turn out when `CC(C)N1C[C@H](C)[C@@H](CN(C)Cc2ccc(Cl)c(Cl)c2)Oc2c(cccc2-c2nnc(-c3ccncc3)o2)C1=O` was run?
Answer: inactive

Question: `Cc1ccc2nc(-c3ccc(/N=C\c4ccc[nH]4)cc3)sc2c1` was tested. Which cytotoxicity call did it give?
Answer: active

Question: With `COC1=C(OC)C(=O)C(CC=C(C)CCC=C(C)CCC=C(C)CCC=C(C)CCC=C(C)CCC=C(C)CCC=C(C)CCC=C(C)CCC=C(C)CCC=C(C)C)=C(C)C1=O` as the compound, how does the cytotoxicity call read?
Answer: inactive

Question: With `O=C1CN(S(=O)(=O)Cc2ccccc2)C[C@H]2[C@H](c3ccc(C#Cc4cccc(F)c4)cc3)[C@@H](CO)N12` as the compound, how does the cytotoxicity call read?
Answer: active

Question: For `C[C@@H]1CN([C@@H](C)CO)C(=O)c2cccc(NS(=O)(=O)c3ccc(Cl)cc3)c2O[C@H]1CN(C)Cc1ccc(Oc2ccccc2)cc1`, which cytotoxicity call is on record?
Answer: inactive

Question: For `C[C@H]1CN([C@@H](C)CO)C(=O)c2cc(NS(=O)(=O)c3cn(C)cn3)ccc2O[C@H]1CN(C)CC1CC1`, which cytotoxicity call is on record?
Answer: inactive

Question: `CN(C)CCCCNC(=O)[C@@H]1C[C@@H]2C(=O)N[C@@H](CCCCN(C)C)C(=O)N2[C@@H]1c1cccc(OCCO)c1` was tested. Which cytotoxicity call did it give?
Answer: inactive

Question: With `CC(C)NC(=O)Nc1ccc2c(c1)C(=O)N([C@H](C)CO)C[C@@H](C)[C@H](CN(C)CC1CCCCC1)OCCCC[C@H](C)O2` as the compound, how does the cytotoxicity call read?
Answer: inactive

Question: How did the cytotoxicity call turn out when `C[C@@H]1CN([C@H](C)CO)C(=O)c2cc(C#Cc3cccc(F)c3)cnc2O[C@@H]1CN(C)C(=O)C1CCOCC1` was run?
Answer: inactive

Question: How did the cytotoxicity call turn out when `C[C@H](CO)N1C[C@H](C)[C@@H](CN(C)S(=O)(=O)c2ccccc2)Oc2ccc(NC(=O)CCC(F)(F)F)cc2CC1=O` was run?
Answer: inactive

Question: For `Cc1noc(C)c1S(=O)(=O)Nc1ccc2c(c1)C(=O)N([C@H](C)CO)C[C@@H](C)[C@@H](CN(C)Cc1ccc(-c3ccccc3)cc1)O2`, which cytotoxicity call is on record?
Answer: inactive

Question: With `CCOC(=O)c1c(CN2CCN(c3ccccc3C)CC2)n(-c2ccccc2)c2cc(Br)c(O)cc12` as the compound, how does the cytotoxicity call read?
Answer: inactive

Question: With `C[C@@H]1CCCCO[C@@H](CN(C)C(=O)Nc2cccc3ccccc23)[C@@H](C)CN([C@H](C)CO)C(=O)c2cc(NS(=O)(=O)c3ccc(F)cc3)ccc2O1` as the compound, how does the cytotoxicity call read?
Answer: inactive

Question: With `COc1ccc([Si](C)(C)[C@H]2[C@H](CC(=O)N(CCO)Cc3ccccc3)O[C@@]3(C(=O)N(Cc4ccc(N5CCOC5=O)cc4)c4ccccc43)[C@@H]2C)cc1` as the compound, how does the cytotoxicity call read?
Answer: inactive

Question: How did the cytotoxicity call turn out when `C[C@H]1CN([C@@H](C)CO)C(=O)c2cccc(NC(=O)Nc3ccc(C(F)(F)F)cc3)c2O[C@@H]1CN(C)C(=O)Nc1ccccc1` was run?
Answer: active

Question: Which cytotoxicity call does the source give for `CC(=O)N(O)CCCCCNC(=O)CC(O)(CC(=O)NCCCCCN(O)C(C)=O)C(=O)O` here?
Answer: inactive

Question: How did the cytotoxicity call turn out when `CS(=O)(=O)N1CCn2cc(Cn3cccn3)nc2C1` was run?
Answer: inactive

Question: How did the cytotoxicity call turn out when `C[C@H](CO)N1C[C@H](C)[C@@H](CN(C)Cc2ccc(C(F)(F)F)cc2)Oc2c(NC(=O)Nc3ccc4c(c3)OCO4)cccc2C1=O` was run?
Answer: inactive

Question: How did the cytotoxicity call turn out when `COc1ccc(NC(=O)Nc2cccc3c2O[C@H](CN(C)Cc2ccc(Oc4ccccc4)cc2)[C@@H](C)CN([C@@H](C)CO)C3=O)cc1` was run?
Answer: inactive

Question: For `C[C@@H]1CN([C@@H](C)CO)C(=O)c2cc(NC(=O)Cc3ccccc3)ccc2O[C@@H]1CN(C)Cc1ccc(C(=O)Nc2ccccc2N)cc1`, which cytotoxicity call is on record?
Answer: inactive

Question: With `C[C@@H]1CCCCO[C@@H](CN(C)S(=O)(=O)c2cccs2)[C@@H](C)CN([C@H](C)CO)C(=O)c2cc(NC(=O)Nc3cccc4ccccc34)ccc2O1` as the compound, how does the cytotoxicity call read?
Answer: inactive

Question: Which cytotoxicity call does the source give for `C[C@H](CO)N1C[C@H](C)[C@H](CN(C)Cc2ccccn2)Oc2ncc(C#Cc3ccc(F)cc3)cc2C1=O` here?
Answer: inactive

Question: How did the cytotoxicity call turn out when `C[C@H](CO)N1C[C@H](C)[C@H](CN(C)S(C)(=O)=O)Oc2ncc(C#Cc3cccnc3)cc2C1=O` was run?
Answer: inactive

Question: For `C[C@H](CO)N1C[C@H](C)[C@@H](CN(C)C(=O)Nc2ccc3c(c2)OCO3)Oc2ccc(NC(=O)Nc3cccc4ccccc34)cc2CC1=O`, which cytotoxicity call is on record?
Answer: inactive

Question: How did the cytotoxicity call turn out when `CS(=O)(=O)N1CC[C@]2(COCc3cnc(N4CCOCC4)nc32)C1` was run?
Answer: inactive

Question: How did the cytotoxicity call turn out when `COc1ccc(NC(=O)N(C)C[C@H]2OCCCC[C@@H](C)Oc3ccc(NS(=O)(=O)c4cccs4)cc3C(=O)N([C@H](C)CO)C[C@@H]2C)cc1` was run?
Answer: inactive

Question: For `C[C@@H]1CN([C@@H](C)CO)C(=O)c2cc(NS(=O)(=O)c3ccc(F)cc3)ccc2O[C@@H]1CN(C)S(=O)(=O)c1ccccc1`, which cytotoxicity call is on record?
Answer: inactive

Question: With `C[C@@H]1CCCCO[C@H](CN(C)C(=O)Nc2cccc3ccccc23)[C@H](C)CN([C@@H](C)CO)C(=O)c2cc(NC(=O)c3ccccc3)ccc2O1` as the compound, how does the cytotoxicity call read?
Answer: inactive

Question: How did the cytotoxicity call turn out when `OC1(c2ccc(Cl)c(C(F)(F)F)c2)CCN(CCCC(c2ccc(F)cc2)c2ccc(F)cc2)CC1` [listing 2 of 2 here] was run?
Answer: active

Question: With `C[C@@H]1CCCCO[C@@H](CN(C)C(=O)Nc2ccc(F)cc2)[C@@H](C)CN([C@H](C)CO)C(=O)c2cc(NC(=O)NC3CCCCC3)ccc2O1` as the compound, how does the cytotoxicity call read?
Answer: inactive

Question: `COc1ccc(CN(C)C[C@H]2OCCCC[C@@H](C)Oc3ccc(NC(=O)C4CCCCC4)cc3C(=O)N([C@H](C)CO)C[C@H]2C)cc1` was tested. Which cytotoxicity call did it give?
Answer: inactive

Question: How did the cytotoxicity call turn out when `O=C1CN(S(=O)(=O)Cc2ccccc2)C[C@@H]2[C@H](c3ccc(C#Cc4cccc(F)c4)cc3)[C@H](CO)N12` was run?
Answer: active

Question: Which cytotoxicity call does the source give for `C[C@@H]1CCCCO[C@@H](CN(C)Cc2ccc(C(F)(F)F)cc2)[C@H](C)CN([C@@H](C)CO)C(=O)c2cc(NC(=O)Nc3ccc(C(F)(F)F)cc3)ccc2O1` here?
Answer: inactive

Question: How did the cytotoxicity call turn out when `COc1ccc2c3c([nH]c2c1)[C@H](CO)N(C[C@]13CCN(CC1)S(=O)(=O)C)C(=O)Nc1ccc(cc1)F` was run?
Answer: inactive

Question: `O=c1nc(Nc2ccccc2)cn[nH]1` was tested. Which cytotoxicity call did it give?
Answer: inactive

Question: Which cytotoxicity call does the source give for `O=C(C[C@H]1C[C@H]2c3cc(NC(=O)NC4CCCC4)ccc3O[C@H]2[C@H](CO)O1)NCc1ccc(Oc2ccccc2)cc1` here?
Answer: active

Question: For `C[C@@H]1CN([C@H](C)CO)S(=O)(=O)c2ccc(C#CC3CC3)cc2O[C@H]1CN(C)Cc1cccc(F)c1`, which cytotoxicity call is on record?
Answer: inactive

Question: `C[C@@H]1CCCCO[C@@H](CN(C)C(=O)c2ccccc2)[C@H](C)CN([C@H](C)CO)C(=O)c2cc(NC(=O)c3ccccc3)ccc2O1` was tested. Which cytotoxicity call did it give?
Answer: inactive
